In PubChem BioAssay:
Activity calls are given as the source filed them. Unless noted, the rule behind the calls is not given here.

Assays:
[1] = tested on: Wnt5a (protein binding on small-molecule microarray); assay: small molecules binding Wnt5a protein – biophysical, small-molecule microarray, 635/667 nm fluorescence, primary screen (AID 1142); conditions: 635 nm fluorescence, higher = more signal;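 note: fluorescence read at 667 nm with signal to noise per printed feature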
[2] = ATP-based viability of Huh7 replicon cells – cell-based, CellTiter-Glo luminescence, basal, 48 h, cytotoxicity control for HCV replication inhibitor project, primary screen (AID 1143); conditions: higher = more signal, called active from +8 up or from −8 down;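 note: Huh7 hepatoma cells carrying a hepatitis C replication reporter with no stimulus; test concentration not given here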
[3] = Pseudomonas biofilm growth suppression – PAO1 strain, BacTiter-Glo luminescence, LB-PBS, primary screen (AID 1144); conditions: P. aeruginosa PAO1 biofilm, 12 h, higher = more signal
[4] = basal CRE-LacZ reporter activity in PC12 – cell-based, unstimulated, primary screen (AID 1145); conditions: no forskolin, luminescence, 4.5 h, higher = more signal, called active from +8 up or from −8 down
[5] = forskolin-driven CRE-LacZ activity in PC12 – cell-based, CRE-LacZ reporter, forskolin-stimulated, primary screen (AID 1146); conditions: luminescence, 4.5 h, higher = more signal, called active from +8 up or from −8 down;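 note: PC12 cells with 6xCRE LacZ reporter stimulated by forskolin 10 µM; beta-galactosidase reporter signal reflecting CREB driven transcription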
[6] = molecular target: Streptavidin (Streptomyces avidinii) (UniProt P22629); assay: compounds binding control protein streptavidin – biophysical, small-molecule microarray, 635/667 nm fluorescence, artefact control for SMM compound annotation, primary screen (AID 1147); conditions: higher = more signal;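 note: signal reflects streptavidin binding to arrayed compounds as a control protein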
Sequence of Streptavidin (Streptomyces avidinii) (P22629 whole entry, looked up): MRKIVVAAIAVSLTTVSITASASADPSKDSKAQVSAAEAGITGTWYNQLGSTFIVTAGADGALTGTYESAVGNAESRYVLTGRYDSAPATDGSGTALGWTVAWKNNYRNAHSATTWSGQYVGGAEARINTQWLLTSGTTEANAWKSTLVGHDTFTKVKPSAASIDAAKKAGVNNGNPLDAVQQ

[7] = probe aInhba binding on compound microarray – biochemical, small-molecule microarray, 635/667 nm fluorescence, primary screen (AID 1148); conditions: higher = more signal;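 note: score merges 667nm spot fluorescence with signal-to-noise for antibody binding to printed compounds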
Torsin-1A (Homo sapiens) [8] = molecular target: Torsin-1A (Homo sapiens) (UniProt O14656); assay: TOR1A wild-type binding on microarray – cell lysate, small-molecule microarray, lysate, 635/667 nm, primary screen (AID 1149); conditions: COS7 hTOR1A-WT lysate, 635 nm fluorescence, higher = more signal
Sequence of Torsin-1A (Homo sapiens) (O14656 whole entry, looked up): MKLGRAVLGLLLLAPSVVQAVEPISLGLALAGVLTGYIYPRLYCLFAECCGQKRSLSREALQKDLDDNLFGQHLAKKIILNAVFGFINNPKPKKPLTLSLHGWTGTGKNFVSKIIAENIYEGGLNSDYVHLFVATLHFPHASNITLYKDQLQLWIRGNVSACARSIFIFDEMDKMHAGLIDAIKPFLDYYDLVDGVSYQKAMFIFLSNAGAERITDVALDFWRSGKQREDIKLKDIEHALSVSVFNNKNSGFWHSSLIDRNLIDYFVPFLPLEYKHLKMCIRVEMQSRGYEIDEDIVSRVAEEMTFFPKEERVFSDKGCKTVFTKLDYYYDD

Torsin-1A (Homo sapiens) [9] = molecular target: Torsin-1A (Homo sapiens) (UniProt O14656); assay: torsin A mutant lysate binding on microarrays – cell lysate, small-molecule microarray, COS7 lysate, 635/667 nm fluorescence, primary screen (AID 1150); conditions: COS7 hTOR1A mutant lysate, 635 nm fluorescence, higher = more signal;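 note: score pools 667 nm emission and signal to noise measuring lysate protein binding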
[10] = tested on: Sonic hedgehog protein (Shh); assay: Sonic hedgehog microarray binding compounds – biochemical, small-molecule microarray, 635/667 nm fluorescence, primary screen (AID 1151); conditions: 635 nm fluorescence, higher = more signal;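 note: Shh protein binding to compounds spotted on small-molecule microarray slides; score combines spot fluorescence intensity with signal-to-noise across triplicate slides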
[11] = optical density shifts of acrAB sulA E. coli – strain DRC41, OD650, 48 h, E. coli filamentation inducer project, primary screen (AID 1152); conditions: higher = more signal, called active from +8 up or from −8 down;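 note: E. coli MC1000 strain DRC41 lacking acrAB efflux pump and sulA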
[12] = probe aLefty1 binding on compound microarray – biochemical, small-molecule microarray, 635/667 nm fluorescence, primary screen (AID 1153); conditions: higher = more signal;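 note: score merges spot fluorescence with signal-to-noise ratio from the scanned slide images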
[13] = plasmodial surface anion channel blockers, osmotic lysis – cell-based, P. falciparum Indochina, OD700, 1 h, primary screen (AID 1154); conditions: P. falciparum Indochina infected RBC osmotic lysis, higher = more signal, called active from +8 up or from −8 down
[14] = plasmodial surface anion channel blockers, osmotic lysis – cell-based, P. falciparum Indochina, OD700, 2 h, primary screen (AID 1155);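 note: lysis reports solute entry through the parasite surface anion channel PSAC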; conditions: P. falciparum Indochina infected erythrocytes, higher = more signal, called active from +8 up or from −8 down
[15] = changes in parasitized red cell lysis, either direction – P. falciparum Indochina, OD700, 3 h, PSAC antagonist project, primary screen (AID 1156); conditions: P. falciparum-infected erythrocytes, osmotic lysis, higher = more signal, called active from +8 up or from −8 down
[16] = plasmodial surface anion channel blockers, osmotic lysis – cell-based, P. falciparum Indochina, OD700, 18 h, primary screen (AID 1157); conditions: P. falciparum Indochina infected erythrocytes, osmotic lysis OD700, 18 h; higher = more signal, called active from +8 up or from −8 down
[17] = S6 kinase pathway phospho-S6 level changes – cell-based, A549, cytoblot, luminescence, serum-stimulated, primary screen (AID 1158); conditions: 5 h, higher = more signal;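 note: serum-stimulated A549 lung adenocarcinoma cells; signal is phosphorylated S6 detected by cytoblot immunostaining with HRP secondary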
[18] = molecular target: NADPH oxidase 2 (Homo sapiens) (UniProt P04839); assay: compounds shifting NOX2 Amplex Red fluorescence – cell-based, HEK293-NOX2, PMA-stimulated, NOX inhibitor project, primary screen (AID 1159); conditions: 45 min, higher = more signal, called active from +8 up or from −8 down; note: test concentration not given here
Sequence of NADPH oxidase 2 (Homo sapiens) (P04839 whole entry, looked up): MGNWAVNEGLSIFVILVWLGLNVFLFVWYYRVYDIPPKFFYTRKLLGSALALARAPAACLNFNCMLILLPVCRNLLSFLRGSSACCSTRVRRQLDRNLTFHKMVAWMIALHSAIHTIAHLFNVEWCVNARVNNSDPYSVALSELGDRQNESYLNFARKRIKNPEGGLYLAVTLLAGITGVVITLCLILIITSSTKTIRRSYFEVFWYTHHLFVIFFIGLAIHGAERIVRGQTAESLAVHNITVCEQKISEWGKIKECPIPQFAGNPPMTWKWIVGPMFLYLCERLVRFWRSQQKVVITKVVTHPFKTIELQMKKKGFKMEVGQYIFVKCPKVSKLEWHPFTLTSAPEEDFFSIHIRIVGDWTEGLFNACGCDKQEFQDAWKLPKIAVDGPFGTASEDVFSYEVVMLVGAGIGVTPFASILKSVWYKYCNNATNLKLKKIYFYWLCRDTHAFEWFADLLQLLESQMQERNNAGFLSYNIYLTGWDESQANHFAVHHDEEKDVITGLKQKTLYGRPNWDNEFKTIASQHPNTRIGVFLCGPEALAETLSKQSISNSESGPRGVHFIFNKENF

[19] = molecular target: NADPH oxidase 4 (Homo sapiens) (UniProt Q9NPH5); assay: compounds shifting NOX4 Amplex Red fluorescence – cell-based, HEK293-NOX4, tetracycline-induced, NOX inhibitor project, primary screen (AID 1160); conditions: HEK293-NOX4, Amplex Red H2O2 fluorescence, 45 min; higher = more signal, called active from +8 up or from −8 down
Sequence of NADPH oxidase 4 (Homo sapiens) (Q9NPH5 whole entry, looked up): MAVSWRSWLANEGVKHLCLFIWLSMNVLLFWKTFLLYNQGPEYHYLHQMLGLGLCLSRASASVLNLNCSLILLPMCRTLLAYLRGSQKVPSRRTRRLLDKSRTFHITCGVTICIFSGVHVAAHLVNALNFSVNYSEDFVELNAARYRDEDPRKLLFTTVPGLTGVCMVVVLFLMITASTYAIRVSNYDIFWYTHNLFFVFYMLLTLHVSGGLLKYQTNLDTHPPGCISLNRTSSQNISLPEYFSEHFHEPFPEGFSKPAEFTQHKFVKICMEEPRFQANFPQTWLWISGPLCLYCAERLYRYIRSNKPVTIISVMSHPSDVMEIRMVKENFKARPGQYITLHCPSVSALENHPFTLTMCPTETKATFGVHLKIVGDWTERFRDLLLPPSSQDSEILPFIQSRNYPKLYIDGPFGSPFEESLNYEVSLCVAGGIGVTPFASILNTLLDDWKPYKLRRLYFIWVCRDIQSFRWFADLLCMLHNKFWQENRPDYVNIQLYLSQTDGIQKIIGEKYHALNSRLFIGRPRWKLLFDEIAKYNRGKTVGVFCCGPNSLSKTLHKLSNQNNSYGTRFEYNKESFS

[20] = molecular target: NADPH oxidase 5 (Homo sapiens) (UniProt Q96PH1); assay: compounds shifting NOX5 Amplex Red fluorescence – cell-based, HEK293-NOX5, NOX inhibitor project, primary screen (AID 1161); conditions: HEK293-NOX5, ionomycin, 45 min, higher = more signal
Sequence of NADPH oxidase 5 (Homo sapiens) (Q96PH1 whole entry, looked up): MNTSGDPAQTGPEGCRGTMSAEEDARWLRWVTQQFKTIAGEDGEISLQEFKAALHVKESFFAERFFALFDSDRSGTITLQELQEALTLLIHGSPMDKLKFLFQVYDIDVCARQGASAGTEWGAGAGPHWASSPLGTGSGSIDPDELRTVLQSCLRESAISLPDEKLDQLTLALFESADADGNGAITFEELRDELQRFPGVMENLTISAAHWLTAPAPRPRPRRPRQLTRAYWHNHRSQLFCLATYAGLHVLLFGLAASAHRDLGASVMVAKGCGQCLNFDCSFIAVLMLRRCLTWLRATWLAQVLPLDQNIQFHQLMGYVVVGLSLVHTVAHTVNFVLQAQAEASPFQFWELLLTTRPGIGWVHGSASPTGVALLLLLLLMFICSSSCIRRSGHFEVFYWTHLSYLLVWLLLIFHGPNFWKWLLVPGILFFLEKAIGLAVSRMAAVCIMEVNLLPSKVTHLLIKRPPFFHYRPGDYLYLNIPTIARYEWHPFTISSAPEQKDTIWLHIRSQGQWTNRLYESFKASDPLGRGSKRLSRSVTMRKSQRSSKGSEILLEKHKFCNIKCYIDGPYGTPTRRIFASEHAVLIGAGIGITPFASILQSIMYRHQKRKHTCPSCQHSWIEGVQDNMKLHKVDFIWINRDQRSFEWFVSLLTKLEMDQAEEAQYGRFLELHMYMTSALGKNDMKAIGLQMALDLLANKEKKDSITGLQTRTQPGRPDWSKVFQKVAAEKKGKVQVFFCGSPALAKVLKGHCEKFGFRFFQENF

In the case of Cc1ccc(S[C@]2(C(=O)NCC(C)C)CC(=O)N(Cc3cc(C(F)(F)F)cc(C(F)(F)F)c3)[C@@H]2c2ccc(CO)cc2I)cc1, the composite z-score [1] is reported as -0.0088, the z-score [2] is reported as -1.19 (inactive) and the z-score [3] is reported as -0.486 (inactive). The z-score [4] was 0.441 (inactive), the z-score [5] was 0.845 (inactive) and the composite z-score [6] was -0.634. It also gave a composite z-score [7] of 0.0173, a composite z-score (Torsin-1A (Homo sapiens) [8]) of -1.72 and a composite z-score (Torsin-1A (Homo sapiens) [9]) of -0.913. For the same compound, the composite z-score [10] was -1.05, the z-score [11] was -0.336 (inactive) and the composite z-score [12] was 0.12. For the same compound, the z-score [13] was 2.53 (inactive), the z-score [14] was -0.449 (inactive) and the z-score [15] was 0.767 (inactive). For the same compound, the z-score [16] was 0.278 (inactive), the z-score [17] was -0.301 and the z-score [18] was 2.07 (inactive). The z-score [19] was -1.39 (inactive) and the z-score [20] was -0.95.
For COC(=O)C(CC#Cc1ccc2c(c1)[C@]1(C(=O)N2)[C@H](C(=O)O)[C@H]2C(=O)O[C@H](c3ccccc3)[C@H](c3ccccc3)N2[C@@H]1c1ccc(O)cc1)C(=O)OC, the composite z-score [1] was -0.265, the z-score [2] was 0.674 (inactive) and the z-score [3] was -0.208 (inactive). The z-score [4] was -0.467 (inactive), the z-score [5] was -0.686 (inactive) and the composite z-score [6] was -0.641. The composite z-score [7] was -0.0405, the composite z-score (Torsin-1A (Homo sapiens) [8]) was -0.21 and the composite z-score (Torsin-1A (Homo sapiens) [9]) was 0.446. The composite z-score [10] was -0.613, the z-score [11] was -0.818 (inactive) and the composite z-score [12] was 0.145. The z-score [13] was 1.83 (inactive), the z-score [14] was -0.038 (inactive) and the z-score [15] was -0.15 (inactive). For the same compound, the z-score [16] was -0.0548 (inactive), the z-score [17] was 0.148 and the z-score [18] was 0.699 (inactive). For the same compound, the z-score [19] was -0.0438 (inactive) and the z-score [20] was 0.921.
In the case of Cc1ccc(C(C)CC(O)C2C=CC3C(=O)N(C)C(=O)C3N2NC(=O)OC(C)(C)C)o1 (stereo not given), the composite z-score [1] is reported as 0.376, the z-score [2] is reported as 0.963 (inactive) and the z-score [3] is reported as 0.399 (inactive). For the same compound, the z-score [4] was 0.0569 (inactive), the z-score [5] was -0.0179 (inactive) and the composite z-score [6] was 1.22. The composite z-score [7] was 0.4, the composite z-score (Torsin-1A (Homo sapiens) [8]) was 0.204 and the composite z-score (Torsin-1A (Homo sapiens) [9]) was 1.05. For the same compound, the composite z-score [10] was 0.245, the z-score [11] was -0.502 (inactive) and the composite z-score [12] was 0.196. For the same compound, the z-score [13] was -0.205 (inactive), the z-score [14] was 0.562 (inactive) and the z-score [15] was -0.168 (inactive). For the same compound, the z-score [16] was 0.435 (inactive), the z-score [17] was -0.497 and the z-score [18] was 0.347 (inactive). The z-score [19] was -0.202 (inactive) and the z-score [20] was -0.701.
For C=CCOC(=O)[C@H]1[C@@H]2C(=O)O[C@@H](c3ccccc3)[C@@H](c3ccccc3)N2[C@@H](c2ccc(OCCOC(=O)[C@@H]3C[C@@H]4C(=O)N[C@@H](CCCCN(C)C)C(=O)N4[C@@H]3c3ccc(O)cc3)cc2)[C@]12C(=O)Nc1ccc(I)cc12, the composite z-score [1] was 0.451, the z-score [2] was -0.135 (inactive) and the z-score [3] was -1.02 (inactive). The z-score [4] was -0.935 (inactive), the z-score [5] was 1.04 (inactive) and the composite z-score [6] was 0.218. It also gave a composite z-score [7] of 0.0082, a composite z-score (Torsin-1A (Homo sapiens) [8]) of 1.22 and a composite z-score (Torsin-1A (Homo sapiens) [9]) of 0.671. For the same compound, the composite z-score [10] was 1.71, the z-score [11] was -0.785 (inactive) and the composite z-score [12] was -0.15. For the same compound, the z-score [13] was -0.117 (inactive), the z-score [14] was 1.39 (inactive) and the z-score [15] was 5.33 (inactive). For the same compound, the z-score [16] was 0.448 (inactive), the z-score [17] was -0.724 and the z-score [18] was 1.41 (inactive). For the same compound, the z-score [19] was 0.74 (inactive) and the z-score [20] was -0.496.
With CN1C(=O)C2C=CC(C(O)c3ccccc3)N(Nc3ccccc3)C2C1=O (stereo not given) the composite z-score [1] was -0.244, the z-score [2] was 0.658 (inactive) and the z-score [3] was -0.231 (inactive). For the same compound, the z-score [4] was 0.626 (inactive), the z-score [5] was -0.206 (inactive) and the composite z-score [6] was -0.0782. For the same compound, the composite z-score [7] was -0.0195, the composite z-score (Torsin-1A (Homo sapiens) [8]) was -1.5 and the composite z-score (Torsin-1A (Homo sapiens) [9]) was 0.254. For the same compound, the composite z-score [10] was -1.58, the z-score [11] was -1.78 (inactive) and the composite z-score [12] was 0.242. For the same compound, the z-score [13] was 0.0961 (inactive), the z-score [14] was 1.31 (inactive) and the z-score [15] was 0.595 (inactive). For the same compound, the z-score [16] was 0.974 (inactive), the z-score [17] was -1.1 and the z-score [18] was -1.67 (inactive). The z-score [19] was -3.82 (inactive) and the z-score [20] was -3.23.
For C=CCNC(=O)[C@@H]1[C@H]2C(=O)O[C@H](c3ccccc3)[C@H](c3ccccc3)N2[C@H](c2ccc(OCCO)cc2)[C@@]12C(=O)Nc1ccc(C#CCCO)cc12, the composite z-score [1] was 0.847, the z-score [2] was -0.625 (inactive) and the z-score [3] was -0.796 (inactive). For the same compound, the z-score [4] was -0.141 (inactive), the z-score [5] was -0.118 (inactive) and the composite z-score [6] was 1.6. The composite z-score [7] was 1.15, the composite z-score (Torsin-1A (Homo sapiens) [8]) was 1.26 and the composite z-score (Torsin-1A (Homo sapiens) [9]) was 1.17. The composite z-score [10] was 1.59, the z-score [11] was -0.41 (inactive) and the composite z-score [12] was 0.656. For the same compound, the z-score [13] was 7.17 (inactive), the z-score [14] was 2.11 (inactive) and the z-score [15] was 1.14 (inactive). The z-score [16] was 0.812 (inactive), the z-score [17] was -0.344 and the z-score [18] was 1.67 (inactive). The z-score [19] was 0.442 (inactive) and the z-score [20] was 0.688.
In the case of O=C1C2C=CC(C(O)c3ccc(F)cc3)N(Nc3ccccc3F)C2C(=O)N1c1ccccc1 (stereo not given), the composite z-score [1] is reported as -0.0864, the z-score [2] is reported as 0.486 (inactive) and the z-score [3] is reported as -0.746 (inactive). For the same compound, the z-score [4] was 0.433 (inactive), the z-score [5] was 1.53 (inactive) and the composite z-score [6] was 0.59. For the same compound, the composite z-score [7] was 0.254, the composite z-score (Torsin-1A (Homo sapiens) [8]) was 0.0654 and the composite z-score (Torsin-1A (Homo sapiens) [9]) was 0.845. For the same compound, the composite z-score [10] was -0.166, the z-score [11] was -1.13 (inactive) and the composite z-score [12] was 0.336. The z-score [13] was 6.83 (inactive), the z-score [14] was 1.4 (inactive) and the z-score [15] was -0.196 (inactive). The z-score [16] was 0.998 (inactive), the z-score [17] was -1.06 and the z-score [18] was -2.22 (inactive). For the same compound, the z-score [19] was -4.97 (inactive) and the z-score [20] was -2.17.
With COC(=O)[C@@]1(Cc2ccc(OC)cc2)[C@H]2c3cc(C(=O)N4CCCC4)n(Cc4ccsc4Br)c3C[C@H]2CN1C(=O)c1ccccc1 the composite z-score [1] was 0.0185, the z-score [2] was -3.29 (inactive) and the z-score [3] was 0.674 (inactive). For the same compound, the z-score [4] was 1.72 (inactive), the z-score [5] was 46.9 (active) and the composite z-score [6] was 0.161. For the same compound, the composite z-score [7] was 0.19, the composite z-score (Torsin-1A (Homo sapiens) [8]) was -0.34 and the composite z-score (Torsin-1A (Homo sapiens) [9]) was 0.185. The composite z-score [10] was -0.658, the z-score [11] was -0.68 (inactive) and the composite z-score [12] was 0.0429. The z-score [13] was 0.538 (inactive), the z-score [14] was -0.155 (inactive) and the z-score [15] was 0.0114 (inactive). The z-score [16] was 0.469 (inactive), the z-score [17] was 0.0613 and the z-score [18] was 0.289 (inactive). For the same compound, the z-score [19] was -0.137 (inactive) and the z-score [20] was -1.24.
